# According to PubChem BioAssay (NCI):
# About 83,000 compounds went through this panel and 20% of them were active in at least one assay; those are over-represented in the sample as a whole.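 Interpretation: 100, growth as untreated; towards 0, rising growth inhibition; 0, no net growth; 0 to -100, cell death. Compounds scoring below 10 were considered active.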 Unmarked numbers belong to inactive results. Active and inactive are the calls of the source.
# Test system: NCI-H522 lung
# Assay: NCI-60 one-dose screen, 48 h (100 = growth as untreated, 0 = no growth, -100 = all killed)
# Conditions: 10 µM unless noted
row,Compound,growth
1,CN1CCN(Cc2ccc(NC(=O)c3[nH]ncc3Nc3ncnc4c3CCC4)cc2)CC1,13.7%
2,CCN(C(=O)CN1CCN(c2cc3c(cc2F)c(=O)c(C(=O)O)cn3C2CC2)CC1)c1nc(-c2ccc(OC)cc2)cs1,49%
3,C[C@@H]1CC[C@@H]2[C@@H]1[C@H](OC(=O)/C=C/c1ccccc1)[C@]1(C3CCCCC3)C[C@@H](OC(=O)CO)[C@@]2(C)O1,65.9%
4,Cc1cc(=O)oc2cc(Oc3nc(-c4ccc(Cl)cc4)cn4c(-c5ccc(Cl)cc5)cnc34)ccc12,95.8%
5,Nc1cc2ccncc2c2ccccc12,98.4%
6,O=C([C@@H](COCc1ccccc1)N1C(=O)[C@@H](N2C(=O)OC[C@@H]2c2ccccc2)[C@H]1/C=C/c1ccccc1)N1CCC(CCN2CCCCC2)CC1,57.1%
7,COc1ccc(N(Cc2cc(OC)c(OC)c(OC)c2)C2OC(=O)c3ccccc32)cc1 (centres undefined),-17.2% (active)
8,Cn1c2ccccc2c2c3c(c4c5ccccc5[nH]c4c21)C(=O)N(N)C3=O,50.2%
9,COC(/C=C/c1ccc([N+](=O)[O-])cc1)OC,86.9%
10,OC(c1cccc(C(F)(F)F)c1)c1cnccc1NC1CCCCCC1 (centres undefined),58.6%
11,O=C(CNC1C2CC3CC(C2)CC1C3)Sc1nnc2sc3ccccc3n12 (centres undefined),96.4%
12,C=CC[N+]1(CC)CCN=C1CCCCCCCCCCCCCCCCC (centres undefined),-85.2% (active)
13,O=C(Nc1ccc(CN2CCOCC2)cc1)c1[nH]ncc1Nc1ncnc2sccc12,7.15% (active)
14,O=c1c(/C=C/c2ccco2)nnc(SCCN2CCOCC2)n1/N=C/c1ccc([N+](=O)[O-])cc1,86.5%
15,COc1cc(C2CC(=O)Nc3c2c(C)nn3-c2nc3ccccc3[nH]2)cc(OC)c1OC (centres undefined),94%
16,CCCCN(CCCC)CCC(C)(O)c1cc2ccccc2c2ccccc12 (centres undefined),91.4%
17,OCCNCCNc1c2ccccc2nc2ccccc12,41.6%
18,C/C(=C(/c1ccc(O)cc1)c1ccc(OCCN(C)C)cc1)c1ccccc1,71.8%
19,CC#Cc1nc2ccccc2c(=O)[nH]1,52.6%

row,Compound,growth
1,CNC(=O)c1cc(Oc2ccc3nc(NC(=O)Nc4ccc(N5CCC(N(C)C)CC5)cc4)sc3c2)ccn1,117%
2,CCN(CC)CCCNc1cc(OC)cc2nc3cc(Cl)ccc3nc12,-63.2% (active)
3,Cn1c2ccccc2c2c3c(c4c5ccccc5n(CCCCCC#N)c4c21)C(=O)N(O)C3=O,-51.9% (active)
4,CN1CCN(Cc2ccc(NC(=O)c3[nH]ncc3Nc3ccnc4ccsc34)cc2)CC1,47.2%
5,O=C(NCc1cccc(C(F)(F)F)c1)[C@H](CCC(=O)N1CCN(C2CCCCC2)CC1)N1C(=O)[C@@H](N2C(=O)OC[C@@H]2c2ccccc2)[C@H]1/C(Cl)=C/c1ccccc1,33.7%
6,CC/C(=C(\c1ccccc1)c1ccc(OCCNC)cc1)c1ccccc1,-74.9% (active)
7,O=C(COCc1c(-c2ccccc2)no[n+]1[O-])Nc1ccc(C(=O)/C=C/c2ccc3c(c2)OCO3)cc1,140%
8,COc1ccc2nc(NC(=O)c3cccnc3Nc3cc(OC)c(OC)c(OC)c3)sc2c1,13.3%
9,CCCCCCCCCc1cc(CN2CCCCC2)c(O)c(CN2CCCCC2)c1,49.2%
10,CCOc1ccc(Nc2nc(-c3c(C)nc4ncccn34)cs2)cc1,-6.3% (active)
11,C=C1CCC2C3(C)COC(C)(C)OC3CCC2(C)C1C/C=C1/C(=O)OCC1OC(C)=O (centres undefined),-88.7% (active)
12,CSc1nc(NCCO)c(C#N)c(-c2cccc(N)c2)n1,87.4%
13,Nc1ccc(N2CCOCC2)cc1,94.1%
14,O=C1C[C@H](Sc2nc(-c3ccc(F)cc3)cc(C(F)(F)F)n2)[C@H]2CO[C@@H]1O2,-62.1% (active)
15,Cc1nc2sc(C(=O)Nc3cccc4c3OCCO4)c(N)c2cc1C(C)O (centres undefined),-29.3% (active)
16,COc1cc(NCCCCN=C(N)N)c2ncccc2c1,-9.41% (active)
17,CCOC(=S)SCc1ccc(Cl)cc1,87.2%
18,NCc1cn2cc(Cl)sc2n1,95.5%
19,O=C1C=CC(=O)c2c1nc1n2CCCC1,72.5%

# Test system: A549/ATCC NSCLC
# Assay: as above
# Conditions: 10 µM unless noted
row,Compound,growth [%]
1,CN1CCN(Cc2ccc(NC(=O)c3[nH]ncc3Nc3ncnc4c3CCC4)cc2)CC1,17.2
2,Cc1cc(=O)oc2cc(Oc3nc(-c4ccc(Cl)cc4)cn4c(-c5ccc(Cl)cc5)cnc34)ccc12,101
3,Cn1c2ccccc2c2c3c(c4c5ccccc5[nH]c4c21)C(=O)N(N)C3=O,66.4
4,COC(/C=C/c1ccc([N+](=O)[O-])cc1)OC,95.4
5,O=C(CNC1C2CC3CC(C2)CC1C3)Sc1nnc2sc3ccccc3n12 (centres undefined),108
6,O=C(Nc1ccc(CN2CCOCC2)cc1)c1[nH]ncc1Nc1ncnc2sccc12,13.6
7,CNC(=O)c1cc(Oc2ccc3nc(NC(=O)Nc4ccc(N5CCC(N(C)C)CC5)cc4)sc3c2)ccn1,79.8
8,Cn1c2ccccc2c2c3c(c4c5ccccc5n(CCCCCC#N)c4c21)C(=O)N(O)C3=O,34.2
9,CN1CCN(Cc2ccc(NC(=O)c3[nH]ncc3Nc3ccnc4ccsc34)cc2)CC1,24.1
10,CCCCCCCCCc1cc(CN2CCCCC2)c(O)c(CN2CCCCC2)c1,61.9
11,O=C1C[C@H](Sc2nc(-c3ccc(F)cc3)cc(C(F)(F)F)n2)[C@H]2CO[C@@H]1O2,102
